# Experimental data: PubChem BioAssay (Tox21)
# Inconclusive results are not listed. A number with no mark means an inactive call. Calls of active or inactive are those of the source. The call rests on the fitted dose curve; in most records, active means well fitted cell-killing curve with a large enough effect in the repeat runs; inconclusive means weak or mixed curves; inactive means flat fitted curve, though single readings scatter.
# Assay: qHTS RealTime-Glo MT Cell Viability Assay in HepG2 cells - 8 hour (AID 1224873); further: nearly all actives have a fitted effect of over 55% in size
# Settings: RealTime-Glo luminescence; series mostly up to 76.8 µM; viability change, negative = cytotoxic: at the top concentration
# From the text: National Center for Advancing Translational Sciences [NCATS]
# NIH Chemical Genomics Center [NCGC]
# U.S. Environmental Protection Agency [EPA]
# National Institutes of Environmental Health Sciences [NIEHS]
# National Toxicology Program [NTP]
# U.S. Food and Drug Administration [FDA]
# Measure of cell viability is critical in the cell-base assay. Analysis of cell viability is necessary for the characterization of cell responses to cytotoxic drugs and environmental stress. A RealTime-Glo MT Cell Viability Assay to monitor cell viability in real time of continues cell culture during 40 hours of compound treatment was used to screen Tox21 10K library compounds in HepG2 cells. The RealTime-Glo MT Cell Viability Assay is a nonlytic, homogeneous, bioluminescent method to measure cell viability in real time using a simple, plate-based method. The assay involves adding NanoLuc luciferase and a cell-permeant prosubstrate to cells in culture. Viable cells reduce the proprietary prosubstrate to generate a substrate for NanoLuc luciferase. This substrate diffuses from cells into the surrounding culture medium, where it is rapidly used by the NanoLuc Enzyme to produce a luminescent signal. The signal correlates with the number of viable cells, making the assay well suited for cytotoxicity studies.
# Tox21 Assay Protocol Summary:
# The mixture of HepG2 cell suspension and reagents were dispensed at 600cells/6 ul/well in 1536-well tissue culture treated black solid bottom plates using a Multidrop dispenser. After the assay plates were incubated at a 37 C/5% CO2 incubator for 5 hours, 23 nL of compounds dissolved in DMSO, positive and negative controls was transferred to the assay plate by a pintool work station. The plates were incubated at 37 C for 40 hours. The luminescence intensity were measured at 0h, 8h, 16h, 24h, 32h and 40h time points using ViewLux plate reader during compound treatment.
# On the % scale 0 is the no-effect control and ±100 the full control effect; potency means the concentration at half of the fitted maximal effect.
SMILES,"viability change, negative = cytotoxic",Potency
CC1CN1 (stereo not given),4.36%,–
Oc1ccc(Cl)c(Cl)c1,-1.97%,–
CCOP(=S)(OCC)Oc1cc(C)nc(N(CC)CC)n1,-10.8%,–
CCC[CH2][Sn]([CH2]CCC)([CH2]CCC)[O][Sn]([CH2]CCC)([CH2]CCC)[CH2]CCC,–,0.956 µM (active)
C=CC(=O)[O][Sn]([CH2]CCC)([CH2]CCC)[CH2]CCC,–,0.977 µM (active)
CCCC[N+]1(C)CCCC1 (tested in a mixture with another compound),-2.63%,–
CC(C)NCC(O)c1ccccc1Cl (stereo not given),2.22% [at 35.3 µM],–
Clc1ccc(C(c2ccc(Cl)cc2)C(Cl)Cl)cc1,-16%,–
O=[N+]([O-])c1ccc(CCl)cc1,1.08%,–
CCN(CC)Cc1nccn1-c1ccc([N+](=O)[O-])cc1C(=O)c1ccccc1Cl,-0.502% [at 35.3 µM],–
CN1[C@@H]2CC[C@H]1CC(O)C2 (stereo not given in full),-0.992%,–
CN/C(=N\[N+](=O)[O-])NCc1cnc(Cl)s1,-0.197%,–
CN,0.361%,–
CC(=O)[O-].CC(=O)[O-].CC(=O)[O-].[Sb+3],-4.57% [at 2.72 µM],–
CC(C)c1c(CN(C)C(C)Cc2ccccc2)n(C)n(-c2ccccc2)c1=O (stereo not given),-18.1% [at 35.3 µM],–
S=C=NCCc1ccccc1,-6.59%,–
O=c1c2ccccc2c(=O)c2c1cc(Cl)c1[nH]c3c([nH]c12)c(Cl)cc1c(=O)c2ccccc2c(=O)c13,-10.7%,–
CCNS(=O)(=O)C(F)(F)C(F)(F)C(F)(F)C(F)(F)C(F)(F)C(F)(F)C(F)(F)C(F)(F)F,1.44%,–
O=[N+]([O-])c1ccccc1-c1ccccc1,-1.23%,–
CC(=O)O.CC(=O)O.CC(=O)O.CC(=O)O.CC(=O)O.CC(=O)O.CC(=O)O.O.O.[Cr].[Cr].[Cr],0.983%,–

SMILES,"viability change, negative = cytotoxic",Potency
O=S(=O)(O)F,-3.53%,–
C[C@]12C/C(=C/O)C(=O)C[C@@H]1CC[C@@H]1[C@@H]2CC[C@@]2(C)[C@H]1CC[C@]2(C)O,-22.2% [at 35.3 µM],–
OCC(Br)CBr (stereo not given),1.73%,–
O=NN(CCO)CCO,0.719%,–
CCOP(=S)(OCC)SC(CCl)N1C(=O)c2ccccc2C1=O (stereo not given),-13.6%,–
c1ccc2nc(N3CCNCC3)ccc2c1,-2.55% [at 35.3 µM],–
O=C(Nc1ccc(F)cc1F)c1cccnc1Oc1cccc(C(F)(F)F)c1,-3.98%,–
CCOC(=O)CCN(SN(C)C(=O)Oc1cccc2c1OC(C)(C)C2)C(C)C,-25.5%,–
CCn1cc[n+](C)c1 (tested in a mixture with another compound),-0.594%,–
CC(=O)[O][Sn]([c]1ccccc1)([c]1ccccc1)[c]1ccccc1,–,11 µM (active)
BrCC(Br)(Br)Br,-9.57%,–
CN=C=O,1.36%,–
Cc1ccc([N+](=O)[O-])[c]2c1[O][Hg]2,–,2.13 µM (active)
CCCN,-0.264%,–
Nc1nc(N)nc(Cl)n1,3.27%,–
N#Cc1sc2c(=O)c3ccccc3c(=O)c=2sc1C#N,–,9.77 µM (active)
Nc1c(Cl)c(Cl)c(Cl)c(Cl)c1Cl,-0.914%,–
Clc1ccc(C2(Cn3cncn3)OCCO2)c(Cl)c1,1.55%,–
Nc1cc(Cl)ccc1Cl,3.34%,–
CCNc1nc(NC(C)C(C)C)nc(SC)n1 (stereo not given),1.41%,–
